Measured values taken from PubChem BioAssay AID463173 (ICCB-Longwood Screening Facility, Harvard Medical School, 2010).
About 4,300 (8.3%) of roughly 52,000 compounds were called active. Cut-off read from the data, not from the text of the source: active = survival mostly below about 52% (no sharp cut-off); inactive = mostly above about 56%. Many of the other results were omitted from the sample, so actives are more common in it than they were.

What follows are compounds tested on DeltatarO mutant (assay: growth inhibition of S. aureus wild type versus tarO mutant, primary screen, teichoic acid synthesis inhibitors, RN4220, OD600 (AID 463173)). Conditions: OD600, 18 h, stronger effect = lower value, screened at 18.75 µg/mL (by protocol).
In the case of `O=C(NC1CC(=O)N(c2ccccc2)C1)c1ccc(Br)o1` (stereo not drawn), the survival is reported as 87% (inactive). For `Cc1ccccc1NS(=O)(=O)c1nnc(NC(=O)c2ccco2)s1`, the survival was 88% (inactive). With `Cc1ccc(C)c(N2CCN(C(=O)C3CCN(S(=O)(=O)c4cn(C)cn4)CC3)CC2)c1` the survival was 64% (inactive). `Cc1nc2nc(NC(=O)CC(C)C)[nH]n2c(=O)c1Cc1ccccc1` was tested, and the survival was 113% (inactive). For `COc1ccc(OC)c(CNC(=O)c2c3c(nc4ccccc24)C(=O)N(C2CCCCC2)C3)c1`, the survival was 93% (inactive). In the case of `COc1ccc(C2c3c(-c4ccccc4O)n[nH]c3C(=O)N2Cc2ccco2)cc1` (stereo not drawn), the survival is reported as 1% (active). `Cn1c(=O)oc2cc(S(=O)(=O)CCC(=O)NCc3ccccc3)ccc21` was tested, and the survival was 77% (inactive). In the case of `CCC(=O)Nc1nnc(S(=O)(=O)N(C)Cc2ccc(Cl)cc2)s1`, the survival is reported as 94% (inactive). For `O=C1c2[nH]nc(-c3ccccc3O)c2C(c2ccccc2F)N1Cc1ccncc1` (stereo not drawn), the survival was 94% (inactive). For `O=C(NCc1ccccc1)C1CCN(c2ncnc3c2nc2n3CCCCC2)CC1`, the survival was 84% (inactive). In the case of `CCOc1ccc(CNC(=O)c2cnc3sc(N4CCCCCC4)nn3c2=O)cc1OC`, the survival is reported as 83% (inactive). In the case of `CCCCSc1nnc2[nH]c(=O)cc(C)n12`, the survival is reported as 99% (inactive). `Cc1cccc(NC(c2cccc(Cl)c2)c2ccc3cccnc3c2O)n1` (stereo not drawn) was tested, and the survival was 2% (active). `Cc1c(C(=O)O)oc2c1-c1nn(Cc3ccccc3Cl)cc1CC2` was tested, and the survival was 80% (inactive). For `Cc1ccc(Cl)cc1N1CCN(C(=O)c2c(C)oc3ncnc(N4CCOCC4)c23)CC1`, the survival was 89% (inactive). In the case of `Cc1c(Cl)cccc1NS(=O)(=O)c1ccc2[nH]cc(C(=O)NC3CCCC3)c(=O)c2c1`, the survival is reported as 7% (active). `COc1ccc(N(CC(=O)Nc2cc(OC)cc(OC)c2)S(=O)(=O)c2c(C)noc2C)cc1` was tested, and the survival was 45% (active). For `O=S1(=O)c2ccccc2N(Cc2cccc(Cl)c2)c2ccccc21`, the survival was 0% (active). With `O=C1CCCCCN1Sc1ccccc1` the survival was 48% (active). For `COc1cccc(NC(=O)CSc2nnc3scc(-c4ccc(Cl)cc4)n23)c1`, the survival was 52% (inactive). In the case of `CCOC(=O)CCN(c1ccccc1)S(=O)(=O)c1ccc2[nH]c(=O)ccc2c1`, the survival is reported as 95% (inactive). For `CCc1ccc(NC(=O)CCCn2nc(C)c3c(C)n(-c4ccccc4)nc3c2=O)cc1`, the survival was 81% (inactive). With `N#Cc1c[nH]n2c(NC3CCCCC3)c(-c3ccccc3F)nc12` the survival was 56% (inactive). In the case of `Cc1ccccc1C(=O)Nc1sc2c(c1C(=O)O)CCC(C(C)(C)C)C2` (stereo not drawn), the survival is reported as -2% (active). With `CCOc1ccc(-c2cn3c(n2)sc2cc(C(=O)NCCC4=CCCCC4)ccc23)cc1` the survival was 87% (inactive). In the case of `Cc1ccc(-n2ncc3c(NCCCc4ccccc4)ncnc32)cc1`, the survival is reported as 89% (inactive). For `O=C(Nc1sc2c(c1C(=O)NCC1CCCO1)CCC2)c1cc(=O)c2cc(Cl)ccc2o1` (stereo not drawn), the survival was 43% (active). `Cc1cccc(C(=O)Nc2ccc3nc(SCC(=O)N4CCCC4)sc3c2)c1` was tested, and the survival was 58% (inactive). `Cc1ccc(NC(=O)c2oc3ccc(S(=O)(=O)N4CCOCC4)cc3c2C)c(C)c1` was tested, and the survival was 125% (inactive). `COc1cc(NC(=O)Cn2c(=O)n(CC3CCCO3)c(=O)c3cc(OC)c(OC)cc32)cc(OC)c1` (stereo not drawn) was tested, and the survival was 94% (inactive). `O=C(C1CCN(c2nc3ccccc3[nH]2)CC1)N1CCN(c2ccccc2)CC1` was tested, and the survival was 89% (inactive). With `CCCn1c2c(c(O)c(C(=O)Nc3ccccc3F)c1=O)CCCC2` the survival was 93% (inactive). With `Cn1c(=N)n(CC(=O)c2ccc(-c3ccccc3)cc2)c2ccccc21` the survival was 106% (inactive). For `CC(=O)c1cccc(NC(=O)CSc2nc3c(=O)n(C)c(=O)n(C)c3n2C)c1`, the survival was 79% (inactive). `CCCCOc1ccc(Cn2c(=O)oc3ccccc32)cc1` was tested, and the survival was 127% (inactive). With `CCOC(=O)C(CC)Sc1nnc2[nH]c(=O)cc(C)n12` (stereo not drawn) the survival was 52% (active). In the case of `Oc1cccc(N=Cc2sc(=S)n(C3CCCCC3)c2O)c1`, the survival is reported as 84% (inactive). With `CCc1ccc(-c2cc(C)no2)cc1S(=O)(=O)Nc1ccc(Cl)cn1` the survival was 17% (active). For `COc1cc(NS(=O)(=O)c2ccc3oc(=O)c4ncn(C)c4c3c2)cc(OC)c1`, the survival was 126% (inactive). `O=C(Nc1cccc(C(=O)OCc2cc(=O)n3nc(C4CC4)sc3n2)c1)c1cccc(Cl)c1` was tested, and the survival was 80% (inactive). For `CCc1cccc2c(-c3ccccc3)nc(SCC(=O)Nc3ccccc3OC)nc12`, the survival was 109% (inactive). With `COc1ccc(CNC(=O)CCc2c(C)nc3c(c(C)nn3-c3ccccc3)c2C)cc1` the survival was 78% (inactive). For `Cc1cccc(C(=O)NC2=NC(c3ccc(Cl)cc3)CC(=O)N2)c1` (stereo not drawn), the survival was 88% (inactive). `Cc1ccc(S(=O)(=O)Nc2nc3c(s2)C(=O)CC(C)(C)C3)cc1` was tested, and the survival was 91% (inactive). For `CCC(C)NC(=O)c1cc2c(Cl)nc3ccc(C)cc3c2s1` (stereo not drawn), the survival was 65% (inactive). `COc1cccc(CNC(=O)c2nnc(Cc3ccc(Cl)cc3)o2)c1` was tested, and the survival was 91% (inactive). `CCCC(=O)Oc1ccc2ccc(=O)oc2c1` was tested, and the survival was 89% (inactive). With `CNS(=O)(=O)c1cc(-c2nnc(Nc3cc(C)ccc3C)c3ccccc23)ccc1C` the survival was 69% (inactive). For `COc1ccccc1N1CCN(S(=O)(=O)c2ccc(-c3cnc(C4CC4)o3)cc2)CC1`, the survival was 113% (inactive). With `Cc1sc(N)nc1-c1cccs1` the survival was 96% (inactive). In the case of `CCC(=O)N1CCc2cc(S(=O)(=O)CCC(=O)Nc3ccc(OC(F)(F)F)cc3)ccc21`, the survival is reported as 83% (inactive). For `Cc1ccc(C2=NNC(c3cccnc3)=Nc3ccc(F)cc32)o1`, the survival was 96% (inactive). For `CC(C)c1ccc2oc(-c3ccc(NC(=O)c4cccc(Br)c4)cc3)nc2c1`, the survival was 44% (active). With `COC(=O)c1cnc(N2CCN(c3ccc(F)cc3)CC2)c2ccccc12` the survival was 80% (inactive). `Cc1cnn(Cc2ccccc2)c1N` was tested, and the survival was 98% (inactive). For `O=C(CSc1c2c(nc3cc(Cl)ccc13)CCCC2)N1CCN(c2ccccc2)CC1`, the survival was 33% (active). In the case of `Cc1cccc(OCc2cc(=O)n3c4c(sc3n2)CCCC4)c1C`, the survival is reported as 131% (inactive). For `CCOC(=O)c1c(NC(=O)/C=C/c2ccc(C(C)C)cc2)sc2c1CCC2`, the survival was 56% (inactive). In the case of `CN(C)S(=O)(=O)c1ccc(C(=O)NCCSc2c(-c3ccc(Cl)cc3)[nH]c3ccccc23)cc1`, the survival is reported as 67% (inactive). With `CC(C)(C)C(=O)Nc1cc(-c2cccc(Br)c2)nn1-c1ccccc1` the survival was 81% (inactive). In the case of `CC1=C(C(=O)Nc2cccnc2)C(c2ccccc2Cl)n2nc(-c3ccccc3)nc2N1` (stereo not drawn), the survival is reported as 74% (inactive). With `COc1ccc(CCN2C(=O)c3[nH]nc(-c4ccccc4O)c3C2c2ccc(OC)cc2)cc1` (stereo not drawn) the survival was 29% (active). In the case of `Cc1cccc(NC(=O)Cn2c(SCC(=O)NCc3ccccc3)nc3ccccc32)c1C`, the survival is reported as 119% (inactive). For `CCOc1ccccc1NC(=O)Cn1ncc2c([nH]c3ccccc32)c1=O`, the survival was 126% (inactive). With `O=C(COc1ccccc1[N+](=O)[O-])Nc1cccc(-c2nc3ccccc3s2)c1` the survival was 65% (inactive). For `Cc1cccc(Cc2c(C)nc3nc(SCc4ccccc4F)nn3c2C)c1`, the survival was 84% (inactive). With `CCOC(=O)N1CCN(Cc2nc3cc(NC(=O)c4ccc([N+](=O)[O-])cc4)ccc3n2C(C)C)CC1` the survival was 75% (inactive). In the case of `COc1cc(Cl)c(C)cc1NC(=O)CCc1c(C)nc2c3cccnc3nn2c1C`, the survival is reported as 87% (inactive). In the case of `CCOc1ccc(NC(=O)CSc2nc(-c3ccc(OC)cc3)nc3c2Cc2c(CO)cnc(C)c2O3)cc1`, the survival is reported as 79% (inactive). `O=C(Nc1ccc(Cl)c(Cl)c1)c1cc(S(=O)(=O)N2CCN(c3cccc(Cl)c3)CC2)ccc1F` was tested, and the survival was 68% (inactive). With `COC(=O)c1ccc(Cn2nnc3sc4c(c3c2=O)CCCC4)cc1` the survival was 74% (inactive). With `COc1cc2c(C(=O)N3CCN(c4cc(Cl)ccc4C)CC3)cn(CC(C)C)c(=O)c2cc1OC` the survival was 40% (active). `CCOc1nc(NC(=O)NS(=O)(=O)Oc2cccc(F)c2)nc(-c2ccccc2)n1` was tested, and the survival was 74% (inactive). For `Cc1cc(Cl)ccc1NC(=O)CS(=O)(=O)c1cccc2nsnc12`, the survival was 125% (inactive). In the case of `COC(=O)Cc1c(C)nc2nc(-c3ccc(C)cc3)[nH]n2c1=O`, the survival is reported as 92% (inactive). With `COc1ccc(OCCn2nnc3sc4c(c3c2=O)CCCC4)cc1` the survival was 83% (inactive). For `O=C(c1cnc(N2CCOCC2)c2ccccc12)N1CCN(c2ccccc2F)CC1`, the survival was 71% (inactive). In the case of `COc1ccc(NC(=O)CSc2nc3ccccc3n2CC(=O)N(C)c2ccc(F)cc2)cc1`, the survival is reported as 87% (inactive). `CCOC(=O)c1cc(S(=O)(=O)Nc2ccc(OC)c(Cl)c2)[nH]n1` was tested, and the survival was -4% (active). For `COc1cc(Cl)c(NS(=O)(=O)c2ccc3c(c2)CC(C)N3C(=O)C2CCC2)c(OC)c1` (stereo not drawn), the survival was 80% (inactive). `Cc1ccc(Cn2ccn(Cc3ccc(C)cc3)c(=O)c2=O)cc1` was tested, and the survival was 97% (inactive). With `Cc1ccc(NC(=O)CC2Nc3cccc4cccc(c34)NC2=O)cc1` (stereo not drawn) the survival was 61% (inactive). With `CCC(=O)N1c2ccccc2CC1C(=O)NCCN1CCN(c2cccc(C)c2C)CC1` (stereo not drawn) the survival was 77% (inactive). With `COc1ccc(-n2c(C)nc3c(cnn3-c3ccc(F)cc3)c2=O)cc1` the survival was 73% (inactive). In the case of `CCOC(=O)N1CCC(NC(=O)c2cnn(-c3ccc(C)cc3)c2-n2cccc2)CC1`, the survival is reported as 69% (inactive). `COC(=O)CSc1nnc(C2CCCCC2)n1Cc1ccccc1` was tested, and the survival was 116% (inactive). In the case of `C=CCc1ccc(OCc2ccc(C(=O)Nc3ccc(NC(C)=O)cc3)o2)c(OC)c1`, the survival is reported as 121% (inactive). In the case of `COc1ccc(CC(=O)Nc2ccc(-c3nc4ccccc4s3)c(C)c2)cc1OC`, the survival is reported as 37% (active). For `Cc1cc2c(cc3c(SCC(=O)Nc4ccc(Cl)cc4F)nncn32)o1`, the survival was 36% (active). For `CC(NC(=O)CCn1c(=O)c2cccn2c2ccc(F)cc21)c1ccccc1` (stereo not drawn), the survival was 59% (inactive). In the case of `COc1cc(C(=O)NCCOc2ccc(C)c(C)c2)cc(OC)c1OC`, the survival is reported as 98% (inactive). In the case of `Cc1ccc(CNC(=O)CCCCn2c(=O)c3ccccc3n(Cc3ccc(C)cc3)c2=O)cc1`, the survival is reported as 67% (inactive). With `COc1ccc2c(c1)CC(NC(=O)Nc1ccc(Br)c(C)c1)CO2` (stereo not drawn) the survival was 75% (inactive).
